Inconclusive results are not listed. Entries that show only a call come without a potency. The source made the active and inactive calls. Calls follow the shape of the full dose curve.
Potency is read from the fitted curve at half-maximal effect.

The target in the assay is Retinoic acid receptor RXR-alpha (Homo sapiens) (UniProt P19793). As to the kind of experiment: qHTS assay to identify small molecule agonists of the RXR signaling pathway (AID 1159527). Also: nearly all actives have a fitted effect of over 35% in size. The note with it: HEK293T RXRa-UAS-bla, beta-lactamase ratio, 16 h; series mostly up to 76.8 µM; activation: at the top concentration. The text has this: U.S. Tox21 Program National Center for Advancing Translational Sciences [NCATS] NIH Chemical Genomics Center [NCGC] U.S. Environmental Protection Agency [EPA] National Institutes of Environmental Health Sciences [NIEHS] National Toxicology Program [NTP] U.S. Food and Drug Administration [FDA] Tox21 Assay Overview: The Retinoid X receptor (RXR), a nuclear hormone receptor expressed in liver, spleen, placenta, epidermis, central nervous system. These receptors are able to form homo and heterodimers with other nuclear receptors and due to this heterodimerizing ability, RXR functions as master regulators producing diverse physiological effects. Three subtypes of RXR exist; alpha, beta and gamma. Retinoid X receptor alpha (RXR-alpha) has potential roles in metabolic signaling pathways, skin alopecia, dermal cysts, cardiac development, insulin sensitization etc. Therefore screening environmental chemicals on RXR-alpha signaling can be used for the studies focused on such therapeutic applications. For quantification of RXR-alpha ligands signaling, GeneBLAzer RXR alpha-UAS-bla HEK 293T (Life Technologies, Carlsbad, CA) cells containing a beta-lactamase reporter-gene under control of Retinoid X receptor-alpha response element were used to screen Tox21 10K library.
Chain of Retinoic acid receptor RXR-alpha (Homo sapiens) (P19793 whole entry, looked up): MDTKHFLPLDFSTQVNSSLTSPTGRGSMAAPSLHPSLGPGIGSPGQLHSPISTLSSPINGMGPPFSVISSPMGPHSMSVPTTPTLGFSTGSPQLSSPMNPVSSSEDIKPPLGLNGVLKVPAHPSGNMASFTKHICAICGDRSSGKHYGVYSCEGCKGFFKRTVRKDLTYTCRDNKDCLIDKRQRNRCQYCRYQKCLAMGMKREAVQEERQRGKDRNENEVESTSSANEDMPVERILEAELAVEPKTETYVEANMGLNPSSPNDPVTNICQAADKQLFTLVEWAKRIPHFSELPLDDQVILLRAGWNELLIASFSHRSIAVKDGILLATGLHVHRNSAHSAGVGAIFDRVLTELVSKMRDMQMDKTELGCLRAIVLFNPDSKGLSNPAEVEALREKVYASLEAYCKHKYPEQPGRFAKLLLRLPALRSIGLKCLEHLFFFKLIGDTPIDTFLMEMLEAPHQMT
Tox21 Assay Protocol Summary: RXR-alpha HEK 293T cells were dispensed at 2,000 cells/6 uL of assay medium containing 2% charcoal-stripped FBS using a Multidrop Combi (ThermoFisher Scientific, Waltham, MA) dispenser. The assay was performed in black wall/clear-bottom 1536-well plates (Greiner Bio-One North America Inc. Monroe, NC). 9-cis retinoic acid was used as a positive control in the agonist mode screen. After the assay plates were incubated at 37 C and 5% CO2 for 5 hr, 23 nL of compounds dissolved in DMSO, positive controls or DMSO only were transferred to the assay plate by a Pintool station (Kalypsys, San Diego, CA). The assay plates were incubated at 37 C and 5% CO2 for 16 hr. One uL of LiveBLAzer B/G FRET substrate (Life Technologies) was added using a Flying Reagent Dispenser (Aurora Discovery, San Diego, CA) and the plates were incubated at room temperature for 2 hr. Fluorescence intensity (405 nm excitation, 460/530 nm emission) was measured using an Envision plate reader (PerkinElmer, Shelton, CT).
On to `N#CCCCCC#N`, for which the “activation” value was 13.9% (inactive).
In the case of `O=[N+]([O-])/N=C1\NCCN1Cc1ccc(Cl)nc1`, the Potency result is “inactive”.
For `CCCCOCC1CO1` (stereo not given), the “activation” value was 14.2% (inactive).
On the same count and under the same terms, the same measure for `Oc1ccc(Cl)cc1Cl`: -1.76% (inactive); for `COC(=O)Nc1nc2ccccc2[nH]1`: -8.26% (inactive).
Turning to `Cn1c(-c2ccccc2)cc(-c2ccccc2)[n+]1C`, the Potency entry is “inactive”.
With `Nc1ccc([N+](=O)[O-])cc1N`, the “activation” value was -14.9% (inactive).
Still for that read-out and setting: with `CCCCSP(=O)(SCCCC)SCCCC` the figure was -16.9% (inactive); with `CCCCCCCCCCCCCl`, 9.05% (inactive).
`ClC(Cl)=C(Cl)C(Cl)=C(Cl)Cl`: the Potency entry is “inactive”.
Same read-out and setting: with `Clc1ccccc1-c1nnc(-c2ccccc2Cl)nn1` the entry was “inactive”.
Same read-out and setting: the same measure for `C=C(C)C#N`: “inactive”.
Take `CC1CC(=O)O1` (stereo not given): the “activation” value is 10.3% (inactive).
Still for that read-out and setting: with `Cc1ccc(N=CN(C)C=Nc2ccc(C)cc2C)c(C)c1` the figure was 0.105% [at 35.3 µM] (inactive).
Regarding `CCCCOC(=O)COC(=O)c1ccccc1C(=O)OCCCC`, the Potency result was “inactive”.
The same measure, in the same setting: with `NN=C(N)N` the entry was “inactive”.
Take `Brc1ccc(Br)cc1`: the “activation” value was 14.3% (inactive).
In the case of `O=NN(c1ccccc1)c1ccccc1`, the Potency entry was “inactive”.
Same read-out and setting: the same measure for `C[N+](C)(C)CC(=O)O`: “inactive”.
On to `COP(=S)(OC)Oc1ccc(Sc2ccc(OP(=S)(OC)OC)cc2)cc1`, for which the “activation” value was -9.82% [at 35.3 µM] (inactive).
For the compound `S=c1[nH]c2ccccc2[nH]1`, the Potency result was “inactive”.
The same measure, in the same setting: the same measure for `CN(C)c1ccccc1`: “inactive”.
Consider `CC(C)CON=O`, for which the Potency result is “inactive”.
For `CNC(=O)Oc1cccc2c1OC(C)(C)C2`, the “activation” value was 8.62% (inactive).
Take `CC1=C(C(=O)Nc2ccccc2)SCCO1`: the Potency result is “inactive”.
For the compound `Cc1cc(Cl)ccc1N=CN(C)C`, the Potency result is “inactive”.
Same read-out and setting: with `C[N+](C)(C)CC(=O)[O-]` the entry was “inactive”.
For `CCCCOCCOC(C)=O`, the “activation” value is 4.19% (inactive).
The same measure, in the same setting: the same measure for `ClC(Cl)(Cl)c1ccccc1`: -2.38% (inactive).
For the compound `CNC(=O)CSP(=S)(OC)OC`, the Potency result is “inactive”.
With `COc1ccc(C=O)cc1OC`, the “activation” value was -9.79% (inactive).
Consider `CCOP(=O)(OCC)OCC`, for which the Potency is 5.49 µM (active).
Still for that read-out and setting: the same measure for `COc1ccc(CO)cc1`: “inactive”.
Same read-out and setting: the same measure for `CC1(C)Cc2cccc(O)c2O1`: “inactive”.
With `COc1ccc(O)c(C(C)(C)C)c1`, the “activation” value is 4.97% (inactive).
In the case of `Clc1cccc(C(Cl)(Cl)Cl)n1`, the Potency result is “inactive”.
Same read-out and setting: with `NC(=O)CN1CCCC1=O` the entry was “inactive”.
Regarding `Cl`, the “activation” value is 0.818% (inactive).
Consider `CC(C)(C#N)N=NC(C)(C)C#N`, for which the “activation” value is -2.84% (inactive).
In the case of `CC(O)CN(CC(C)O)CC(C)O` (stereo not given), the Potency entry is “inactive”.

The values above are taken from PubChem BioAssay (Tox21).
